# According to the supplement of paper PMC9262897, “Low-cost anti-mycobacterial drug discovery using engineered E. coli” (Nature Communications, 2022):
# Counter-ions that a name gives are not always drawn. ± gives the standard deviation of the averaged measurements.
# System: E. coli TESEC Mtb Alr
# Experiment: growth (OD600 after 10 h); higher = more growth (less inhibition)
# Settings: arabinose 10000000 nM; compound 0.1 mM; raw OD600 reference: median of DMSO wells 0.146, cell-free background 0.041
# Experimental: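 TESEC Mtb Alr E. coli, or the Alr+ wild-type control, in 384-well plates with Prestwick library compounds at 0.1 mM and 1% DMSO, across arabinose induction levels of 1E3 to 1E7 nM. Growth is read as OD600 after 10 h at 37 °C in triplicate biological replicates.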
row,SMILES,growth
1,Nc1nc(=O)[nH]cc1F [Flucytosine],0.14 ± 0.0027
2,CN(C)CCC[C@@]1(c2ccc(F)cc2)OCc2cc(C#N)ccc21 [Escitalopram oxalate],0.143 ± 0.007
3,CCOC(=O)OC(C)OC(=O)[C@@H]1N2C(=O)[C@@H](NC(=O)[C@H](N)c3ccccc3)[C@H]2SC1(C)C (stereo partly specified) [Bacampicillin hydrochloride],0.198 ± 0.006
4,CN1CCCN=C1/C=C/c1cccs1 [Pyrantel tartrate],0.148 ± 0.0055
5,CN1CCOC(c2ccccc2)c2ccccc2C1 (stereo unspecified) [Nefopam hydrochloride],0.157 ± 0.0035
6,c1ccc2c(CC3=NCCN3)cccc2c1 [Naphazoline hydrochloride],0.147 ± 0.0052
7,COc1cc(C)nc(-n2nc(C)cc2OC)n1 [Epirizole],0.139 ± 0.005
8,CCc1cccc2c3c([nH]c12)C(CC)(CC(=O)O)OCC3 (stereo unspecified) [Etodolac],0.1376 ± 0.00061
9,C[C@]12CC[C@@H]3c4ccc(O)cc4CC[C@H]3[C@@H]1C[C@@H](O)[C@@H]2O [Estriol],0.143 ± 0.0047
10,N#Cc1ccc(C(c2ccc(C#N)cc2)n2cncn2)cc1 [Letrozole],0.146 ± 0.0044
11,Cc1cc(C2CCCCC2)n(O)c(=O)c1 [Ciclopirox ethanolamine],0.0504 ± 0.00059
12,CC(=O)/N=c1/sc(S(N)(=O)=O)nn1C [Methazolamide],0.138 ± 0.01
13,CC(C)NC[C@H](O)COc1ccc(CC(N)=O)cc1 [(S)-(-)-Atenolol],0.1491 ± 0.0014
14,COc1cc(OC)c(C(=O)CCCN2CCCC2)c(OC)c1 [Buflomedil hydrochloride],0.146 ± 0.0076
15,CCN1CCC[C@H]1CNC(=O)c1c(OC)ccc(Br)c1OC [Remoxipride Hydrochloride],0.136 ± 0.0041
16,CN(C)c1nc(N(C)C)nc(N(C)C)n1 [Altretamine],0.163 ± 0.009
17,Nc1ccn([C@@H]2O[C@H](CO)[C@@H](O)[C@@H]2O)c(=O)n1 [Cytarabine],0.171 ± 0.002
18,CC(N)C12CC3CC(CC(C3)C1)C2 (stereo unspecified) [Rimantadine Hydrochloride],0.151 ± 0.006
19,Cn1c(=O)c2nc[nH]c2n(C)c1=O [Theophylline monohydrate],0.158 ± 0.0078
20,O=C(O)c1ccccc1OP(=O)(O)O [Fosfosal],0.137 ± 0.0018
21,COC(=O)Nc1nc2cc(C(=O)c3ccccc3)ccc2[nH]1 [Mebendazole],0.159 ± 0.0019
22,O=c1[nH]cc(F)c(=O)[nH]1 [5-fluorouracil],0.08963 ± 0.00055
23,CCc1nn(CCCN2CCN(c3cccc(Cl)c3)CC2)c(=O)n1CCOc1ccccc1 [Nefazodone HCl],0.0473 ± 0.0025
24,COc1cc(NC(C)CCCN)c2ncccc2c1 (stereo unspecified) [Primaquine diphosphate],0.0577 ± 0.0019
25,CNS(=O)(=O)Cc1ccc2[nH]cc(CCN(C)C)c2c1 [Sumatriptan succinate],0.137 ± 0.0028
26,Cc1ccc(N(CC2=NCCN2)c2cccc(O)c2)cc1 [Phentolamine hydrochloride],0.161 ± 0.0026
